Laboratory results as given in the supplement of paper PMC8975748.
Where a name gives a salt, the structure may show the parent alone. ± gives the standard deviation of the averaged measurements.

Experiments:
[1] = system: Saccharomyces cerevisiae BY4741 SeMeCo community; assay: mean cell size (pixel area) (pixels); higher = larger cells; conditions: 10 µM; 24 h; SM minimal medium
Outline: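 In this assay, mean cell pixel area per well was obtained from automated confocal images of paraformaldehyde-fixed yeast analysed in Harmony. The cells were a Saccharomyces cerevisiae BY4741 community with four plasmids, each complementing one auxotrophy and carrying a fluorescent marker, grown for 24 h in SM medium with drug at a final 10 µM in 384-well plates. Values are averaged across 3 replicates. Same SeMeCo high-content imaging drug screen: Selleck FDA-approved drugs at 10 µM, 24 h in SM medium, 384-well plates, 3 replicates.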

[2] = system: Saccharomyces cerevisiae BY4741 SeMeCo community; assay: z-score of prototroph abundance vs DMSO median; higher = larger share of this subpopulation than in DMSO controls; conditions: 10 µM; 24 h; SM minimal medium; subpopulation (auxotrophy): Prototroph
Outline: (§1)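 Cells of a Saccharomyces cerevisiae BY4741 community, carrying four plasmids that each restored one auxotrophy and encoded a distinct fluorescent protein, were pre-grown overnight to OD600 1.0 and diluted to 0.3. A 70 µl volume was added to 384-well plates acoustically predosed with library drugs (10 µM final) and grown 24 h in minimal SM medium. After paraformaldehyde fixation, automated confocal microscopy was used, with single-auxotroph fluorescent strains for thresholds and autofluorescence correction. The abundance of each subpopulation was scored as a z-score against the vehicle-well median.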

[3] = system: Saccharomyces cerevisiae BY4741 SeMeCo community; assay: z-score of subpopulation abundance vs DMSO median, subpopulation auxotrophic for M; higher = larger share of this subpopulation than in DMSO controls; conditions: 10 µM; 24 h; SM minimal medium; subpopulation (auxotrophy): M
Outline: as §1

[4] = system: Saccharomyces cerevisiae BY4741 SeMeCo community; assay: z-score of subpopulation abundance vs DMSO median, subpopulation auxotrophic for H; higher = larger share of this subpopulation than in DMSO controls; conditions: 10 µM; 24 h; SM minimal medium; subpopulation (auxotrophy): H
Outline: as §1

[5] = system: Saccharomyces cerevisiae BY4741 SeMeCo community; assay: z-score of subpopulation abundance vs DMSO median, subpopulation auxotrophic for LU; higher = larger share of this subpopulation than in DMSO controls; conditions: 10 µM; 24 h; SM minimal medium; subpopulation (auxotrophy): LU
Outline: as §1

[6] = system: Saccharomyces cerevisiae BY4741 SeMeCo community; assay: z-score of subpopulation abundance vs DMSO median, subpopulation auxotrophic for HM; higher = larger share of this subpopulation than in DMSO controls; conditions: 10 µM; 24 h; SM minimal medium; subpopulation (auxotrophy): HM
Outline: as §1

[7] = system: Saccharomyces cerevisiae BY4741 SeMeCo community; assay: z-score of subpopulation abundance vs DMSO median, subpopulation auxotrophic for HU; higher = larger share of this subpopulation than in DMSO controls; conditions: 10 µM; 24 h; SM minimal medium; subpopulation (auxotrophy): HU
Outline: as §1

[8] = system: Saccharomyces cerevisiae BY4741 SeMeCo community; assay: z-score of subpopulation abundance vs DMSO median, subpopulation auxotrophic for UM; higher = larger share of this subpopulation than in DMSO controls; conditions: 10 µM; 24 h; SM minimal medium; subpopulation (auxotrophy): UM
Outline: as §1

[9] = system: Saccharomyces cerevisiae BY4741 SeMeCo community; assay: z-score of subpopulation abundance vs DMSO median, subpopulation auxotrophic for HLU; higher = larger share of this subpopulation than in DMSO controls; conditions: 10 µM; 24 h; SM minimal medium; subpopulation (auxotrophy): HLU
Outline: as §1

[10] = system: Saccharomyces cerevisiae BY4741 SeMeCo community; assay: z-score of subpopulation abundance vs DMSO median, subpopulation auxotrophic for HUM; higher = larger share of this subpopulation than in DMSO controls; conditions: 10 µM; 24 h; SM minimal medium; subpopulation (auxotrophy): HUM
Outline: as §1

[11] = system: Saccharomyces cerevisiae BY4741 SeMeCo community; assay: z-score of subpopulation abundance vs DMSO median, subpopulation auxotrophic for LUM; higher = larger share of this subpopulation than in DMSO controls; conditions: 10 µM; 24 h; SM minimal medium; subpopulation (auxotrophy): LUM
Outline: as §1

[12] = system: Saccharomyces cerevisiae BY4741 SeMeCo community; assay: z-score of subpopulation abundance vs DMSO median, subpopulation auxotrophic for HLUM; higher = larger share of this subpopulation than in DMSO controls; conditions: 10 µM; 24 h; SM minimal medium; subpopulation (auxotrophy): HLUM
Outline: as §1

[13] = system: Saccharomyces cerevisiae BY4741 SeMeCo community; assay: z-score of subpopulation abundance vs DMSO median, subpopulation auxotrophic for LM; higher = larger share of this subpopulation than in DMSO controls; conditions: 10 µM; 24 h; SM minimal medium; subpopulation (auxotrophy): LM
Outline: as §1

[14] = system: Saccharomyces cerevisiae BY4741 SeMeCo community; assay: z-score of subpopulation abundance vs DMSO median, subpopulation auxotrophic for HL; higher = larger share of this subpopulation than in DMSO controls; conditions: 10 µM; 24 h; SM minimal medium; subpopulation (auxotrophy): HL
Outline: as §1

[15] = system: Saccharomyces cerevisiae BY4741 SeMeCo community; assay: z-score of subpopulation abundance vs DMSO median, subpopulation auxotrophic for U; higher = larger share of this subpopulation than in DMSO controls; conditions: 10 µM; 24 h; SM minimal medium; subpopulation (auxotrophy): U
Outline: as §1

[16] = system: Saccharomyces cerevisiae BY4741 SeMeCo community; assay: z-score of subpopulation abundance vs DMSO median, subpopulation auxotrophic for L; higher = larger share of this subpopulation than in DMSO controls; conditions: 10 µM; 24 h; SM minimal medium; subpopulation (auxotrophy): L
Outline: as §1

[17] = system: Saccharomyces cerevisiae BY4741 SeMeCo community; assay: z-score of subpopulation abundance vs DMSO median, subpopulation auxotrophic for HLM; higher = larger share of this subpopulation than in DMSO controls; conditions: 10 µM; 24 h; SM minimal medium; subpopulation (auxotrophy): HLM
Outline: as §1

SMILES | mean cell size [1] | z-score of prototroph abundance [2] | z-score of subpopulation abundance [3] | z-score of subpopulation abundance [4] | z-score of subpopulation abundance [5] | z-score of subpopulation abundance [6] | z-score of subpopulation abundance [7] | z-score of subpopulation abundance [8] | z-score of subpopulation abundance [9] | z-score of subpopulation abundance [10] | z-score of subpopulation abundance [11] | z-score of subpopulation abundance [12] | z-score of subpopulation abundance [13] | z-score of subpopulation abundance [14] | z-score of subpopulation abundance [15] | z-score of subpopulation abundance [16] | z-score of subpopulation abundance [17]
OCc1ccccc1O[C@@H]1O[C@H](CO)[C@@H](O)[C@H](O)[C@H]1O [Salicin] | 12.4 ± 0.14 | 0.58 | -0.14 | -0.5 | -0.12 | -0.68 | -0.9 | -0.29 | -0.13 | -0.09 | 0.42 | -0.11 | – | – | – | – | –
Clc1ccc(COC(Cn2ccnc2)c2ccc(Cl)cc2Cl)cc1 (stereo not given) [Econazole nitrate] | 11.9 ± 0.2 | – | -2.24 | 15.7 | 1.14 | 2.52 | 12.4 | 10.3 | 6.46 | 6.6 | 1.67 | 9.87 | -1.64 | 5.56 | – | – | –
C[N+]1(C)CCC(=C(c2ccccc2)c2ccccc2)CC1 [Diphemanil Methylsulfate] | – | -0.15 | 1.5 | -0.27 | -0.26 | 0.58 | -0.13 | 0.25 | -0.19 | 0.68 | 0.41 | -0.18 | 0.34 | – | 0 | – | –
CCC[C@@H]1C[C@@H](C(=O)N[C@@H]([C@H]2O[C@H](SC)[C@H](O)[C@@H](O)[C@H]2O)[C@@H](C)O)N(C)C1 [Lincomycin HCl] | 12.4 ± 0.14 | 0.69 | 0.32 | -0.53 | – | -0.17 | -0.73 | 0.19 | -0.34 | 0.3 | -0.87 | -0.36 | -0.14 | -0.34 | -0.24 | -0.98 | -0.77
COc1ccc(C2CNC(=O)C2)cc1OC1CCCC1 (stereo not given) [Rolipram] | 12.4 ± 0.3 | 0.66 | 0.33 | -0.68 | – | -0.73 | -0.85 | -0.35 | -0.57 | -0.22 | -0.59 | -0.71 | 0.28 | -0.38 | -0.09 | -0.37 | -1.22
COc1ccc2c3c1O[C@H]1C[C@@H](O)C=C[C@@]31CCN(C)C2 [Galanthamine HBr] | 11.87 ± 0.11 | -0.57 | 1.78 | 0.1 | – | 0.96 | -0.13 | – | 0.43 | 0.61 | -0.14 | -0.98 | -0.06 | -0.01 | 0.01 | -0.44 | -0.5
CCCCCCCCCCCCCCCCCCOP(=O)([O-])OC1CC[N+](C)(C)CC1 [Perifosine (KRX-0401)] | 9.8 ± 0.56 | -18.5 | -5.15 | – | – | 12.7 | 8.89 | 7.06 | 13.3 | 45.1 | 10.2 | 180 | 1.78 | 18.8 | -2.84 | -0.46 | 31.5
CN(C)CC(c1ccc(O)cc1)C1(O)CCCCC1 (stereo not given) [Desvenlafaxine] | 12.4 ± 0.27 | 0.76 | -0.95 | – | – | -1.06 | -0.26 | -0.37 | -1.12 | -0.85 | -0.64 | – | -0.57 | -0.75 | 0.57 | -0.35 | -0.85
CCOc1cc(NC(C)=O)ccc1C(=O)OC [Ethopabate] | – | -0.33 | 0.39 | -0.59 | – | -0.11 | – | 0.48 | -0.1 | -0.22 | 0.24 | 2.14 | 0.15 | 0.25 | – | 0.35 | 0.97
O=C1C(N(CO)C(=O)NCO)N(CO)C(=O)N1CO (stereo not given) [Diazolidinyl urea] | 12.1 ± 0.16 | 1.06 | -1.49 | -0.72 | – | -1.17 | -0.75 | -0.82 | 0.05 | – | – | 0.51 | -0.49 | -0.07 | -0.26 | 0.77 | -0.27
CCN(CC)CCOC(=O)c1ccc(N)cc1 [Procaine HCl] | – | 0.84 | -0.44 | -0.47 | – | – | -0.49 | – | 0.02 | -1.23 | 0.14 | 0.26 | 0 | -0.7 | -0.15 | -0.69 | -0.24
Cc1ccc(-c2ncc(Cl)cc2-c2ccc(S(C)(=O)=O)cc2)cn1 [Etoricoxib] | 12.4 ± 0.17 | -0.04 | 0.51 | – | – | – | -0.51 | 0.52 | 0.34 | -0.71 | -0.03 | -0.24 | 0.07 | -0.03 | -0.32 | 0.57 | -0.16
CN1CCOC(c2ccccc2)c2ccccc2C1 (stereo not given) [Nefopam HCl] | 12.1 ± 0.25 | 0.32 | 0.02 | -0.62 | – | -0.51 | 0.21 | – | -0.39 | – | -0.26 | -0.19 | -0.2 | -0.63 | 0.26 | -1.02 | -0.41
Nc1nc2ccc(OC(F)(F)F)cc2s1 [Riluzole] | – | 0.62 | -0.49 | -0.43 | – | -0.84 | -1.39 | -0.42 | -0.57 | -0.82 | -0.13 | 0.8 | – | -0.55 | -0.8 | 0.43 | 0.67
C[C@@H](CN1CC(=O)NC(=O)C1)N1CC(=O)NC(=O)C1 [Dexrazoxane HCl (ICRF-187, ADR-529)] | 12.49 ± 0.096 | 0.46 | 0.18 | -0.64 | – | -0.36 | -0.7 | – | -1.07 | -0.23 | -0.98 | -0.79 | – | -1.52 | 0.64 | -1.96 | -0.81
